According to PubChem BioAssay (EPA / NIEHS):
Inconclusive results are not listed. Active and inactive are the calls of the source. The calls were made as follows, unless noted: active = hit-call score of the fitted dose curve at least 0.9, where 1 is the maximum; inactive = score below 0.9.

Experiments:
[1] = read-out: Tumor necrosis factor receptor 1 (TNFRSF1A), TNFRSF1A (gene 7132); assay: LTEA_HepaRG_TNFRSF1A: Life Technologies and Expression Analysis (LTEA) Assay for Tumor necrosis factor receptor 1 (TNFRSF1A) using HepaRG (AID 2283535); settings: mRNA level, 48 h; actives raise or lower the signal
In short: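 Differentiated human HepaRG cells were exposed in duplicate for 48 h in serum-free induction medium to eight concentrations (top 100 uM, half-log steps, 0.5% DMSO). TNFRSF1A mRNA was quantified by qRT-PCR, normalized to ACTB, GAPDH and POLR2A, then fitted bidirectionally against DMSO.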

[2] = read-out: Thyroid Hormone Responsive (THRSP), THRSP (gene 7069); assay: LTEA_HepaRG_THRSP: Life Technologies and Expression Analysis (LTEA) Assay for Thyroid Hormone Responsive (THRSP) using HepaRG (AID 2283536); settings: mRNA level, 48 h; actives raise or lower the signal
In short: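 mRNA induction or loss relative to 0.5% DMSO vehicle was fitted bidirectionally across an eight-point curve whose highest exposure was 100 uM. Human HepaRG liver cells received chemicals in duplicate over 48 h before RNA extraction.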

[3] = read-out: Cellular tumor antigen p53 (Homo sapiens) (UniProt P04637); assay: LTEA_HepaRG_TP53: Life Technologies and Expression Analysis (LTEA) Assay for Tumor Protein P53 (TP53) using HepaRG (AID 2283537); settings: mRNA level, 48 h; actives raise or lower the signal
In short: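 Gain or loss of TP53 mRNA signal is scored relative to 0.5% DMSO after 48 h chemical treatment of HepaRG liver cells, tested in duplicate at eight half-log concentrations up to 100 uM.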

[4] = read-out: UDP glucuronosyltransferase (UGT1A1), UGT1A1 (gene 54658); assay: LTEA_HepaRG_UGT1A1: Life Technologies and Expression Analysis (LTEA) Assay for UDP glucuronosyltransferase (UGT1A1) using HepaRG (AID 2283538); settings: mRNA level, 48 h; actives raise or lower the signal
In short: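 Differentiated human HepaRG cells in serum-free induction medium were exposed in duplicate for 48 h to eight half-log concentrations up to 100 uM in 0.5% DMSO. UGT1A1 mRNA was quantified by TaqMan qRT-PCR, normalized to ACTB, GAPDH and POLR2A, and fitted bidirectionally against DMSO.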

[5] = read-out: UDP glucuronosyltransferase (UGT1A6), UGT1A6 (gene 54578); assay: LTEA_HepaRG_UGT1A6: Life Technologies and Expression Analysis (LTEA) Assay for UDP glucuronosyltransferase (UGT1A6) using HepaRG (AID 2283539); settings: mRNA level, 48 h; actives raise or lower the signal
In short: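 Human HepaRG cells were dosed for 48 h in serum-free induction medium with 0.5% DMSO vehicle, eight-point half-log series from 100 uM, in duplicate. UGT1A6 mRNA was measured by qRT-PCR, normalized to ACTB, GAPDH, POLR2A, and fitted bidirectionally against DMSO.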

[6] = read-out: X-box binding protein 1 (XBP1), XBP1 (gene 7494); assay: LTEA_HepaRG_XBP1: Life Technologies and Expression Analysis (LTEA) Assay for X-box binding protein 1 (XBP1) using HepaRG (AID 2283540); settings: mRNA level, 48 h; actives raise or lower the signal
In short: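 Differentiated human HepaRG cells in serum-free induction medium were exposed in duplicate for 48 h to eight half-log concentrations up to 100 uM in 0.5% DMSO. XBP1 mRNA was quantified by qRT-PCR, normalised to ACTB, GAPDH and POLR2A, with bidirectional fitting against DMSO.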

[7] = LTEA_HepaRG_LDH_cytotoxicity: Cytotoxicity Assessment in the Life Technologies and Expression Analysis (LTEA) Assay (AID 2283563; active = hit-call score of the fitted dose curve at least 0.9, where 1 is the maximum;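 as to AC50: LDH activity released into spent culture medium as a marker of cell death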)
In short: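 Differentiated human HepaRG cells, plated 48 h beforehand, were switched to serum-free induction medium and exposed for 48 h to eight half-log concentrations (top 100 uM) in 0.5% DMSO. LDH was measured in spent medium; activity was fitted relative to DMSO vehicle.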

[8] = ATG_XTT_Cytotoxicity: Cytotoxicity Assessment in the Attagene TRANS-FACTORIAL HepG2 Assay (AID 2283584; active = hit-call score of the fitted dose curve at least 0.9, where 1 is the maximum;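 as to AC50: cells exposed to compound for 24 h before reading; active means loss of viability signal versus DMSO baseline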)
In short: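 HepG2 human liver cells, transiently transfected with multiple GAL4-UAS reporter units, were dosed and read at 24 h by XTT as cell number. Loss of signal was fitted relative to DMSO negative control baseline.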

[9] = TOX21_p53_BLA_p2_viability: Viability Assessment in the Tox21 HCT-116 p53 Agonism Beta-lactamase Assay, Phase 2 (AID 2283591; active = hit-call score of the fitted dose curve at least 0.9, where 1 is the maximum;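 also: compound exposure lasted 16 h at 37 °C; actives lower the ATP signal meaning cytotoxicity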)
In short: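 Cytotoxicity readout: CellTiter-Glo ATP luminescence, 30 min at room temperature, after the beta-lactamase read. Cells were HCT116 exposed 16 h at 37C to compounds pin-transferred at 217-fold dilution from DMSO stocks.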

Measured: AC50

Chain of Cellular tumor antigen p53 (Homo sapiens) (P04637 whole entry, looked up): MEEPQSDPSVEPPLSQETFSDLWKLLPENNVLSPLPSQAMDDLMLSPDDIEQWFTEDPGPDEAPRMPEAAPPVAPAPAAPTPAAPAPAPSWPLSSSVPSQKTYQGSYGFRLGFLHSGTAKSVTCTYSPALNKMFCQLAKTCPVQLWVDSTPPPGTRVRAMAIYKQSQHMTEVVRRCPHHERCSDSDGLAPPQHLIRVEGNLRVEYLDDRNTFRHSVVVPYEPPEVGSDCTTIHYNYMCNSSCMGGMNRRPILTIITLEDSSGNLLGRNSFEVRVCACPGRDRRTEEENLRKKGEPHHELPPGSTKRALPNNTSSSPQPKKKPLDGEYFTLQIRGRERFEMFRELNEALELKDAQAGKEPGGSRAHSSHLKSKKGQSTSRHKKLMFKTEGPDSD

CCCC(=O)OCCC(C)C
inactive: [1] | [2] | [3] | [4] | [5] | [6] | [7]

Cc1cc(F)ccc1-c1cc(N2CC[C@@H](O)[C@H]2CO)ncc1N(C)C(=O)C(C)(C)c1cc(C(F)(F)F)cc(C(F)(F)F)c1
active: [2] 20.6 µM | [3] 19.9 µM | [4] 23 µM | [7] 30.9 µM | [8] 23.3 µM | [9] 11 µM
inactive: [1] | [5] | [6]

COc1cc(C(=O)NC2CCN(C)CC2)ccc1Nc1ncc2c(n1)N(C1CCCC1)CC(F)(F)C(=O)N2C
inactive: [8]
active: [1] 4.65 µM | [2] 0.923 µM | [3] 8 µM | [4] 21 µM | [5] 8.85 µM | [6] 10.8 µM | [7] 16.5 µM | [9] 47.4 µM

Clc1cc(Cl)c2c(c1)N=C1CCCCCN1C2
inactive: [1] | [2] | [3] | [4] | [5] | [6] | [7] | [9]

COCC(C)OCC(C)OCC(C)O (stereo not drawn)
inactive: [1] | [2] | [3] | [4] | [5] | [6] | [7] | [8]

CCN(Cc1cccnc1)C(=O)c1cccc(Cl)c1[C@]1(C)C(=O)N(Cc2ccc(OC)cc2OC)c2ccc(Cl)cc21
inactive: [1] | [9]
active: [2] 24 µM | [3] 11.6 µM | [4] 25.2 µM | [5] 16.7 µM | [6] 24.6 µM | [7] 25.5 µM

Oc1ccccc1
inactive: [1] | [2] | [3] | [4] | [5] | [6] | [7] | [9]

Cc1ccc(C(C)C)cc1
inactive: [1] | [2] | [3] | [4] | [5] | [6] | [7] | [8] | [9]

O=c1c(-c2ccc(O)cc2)coc2cc(O)cc(O)c12
inactive: [1] | [2] | [3] | [4] | [5] | [6] | [7] | [8] | [9]

CCOC(=O)O[C@H](C)OC(=O)c1ccc2c(c1)cc(C(=O)NC1CCN(C(C)C)CC1)n2Cc1cc(-c2ccc(Cl)s2)on1
inactive: [1] | [3] | [4] | [5] | [6]
active: [2] 16 µM | [7] 79.2 µM | [9] 16.1 µM
